For 16 compounds, z-score results are on record in PubChem BioAssay.

Active and inactive are the calls of the source.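 How the source made its calls: active means z-score of at least 1.8 in each of two replicates, scored against plate mean and spread of sample wells; inactive means the rest.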

The experiment can be described thus: viability rescue of complex I mutant cybrids, primary screen, cell-based, galactose medium, ATP luminescence (AID 1645843).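 Further: positive z means more ATP and so rescue of galactose-driven cybrid death.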 To be noted: complex I mutant cybrid cells, 72 h, hits give high values.
Consider `CC(C)Oc1cccc(C(=O)N2CCC(n3cc(C(C)(C)O)nn3)CC2)c1`, for which the z-score is -0.52 (inactive).

On to `CCCCc1cn(C2CCN(C(=O)[C@@H]3CCCO3)CC2)nn1`, for which the z-score is -0.55 (inactive).

Turning to `CCN(CC)C(CNCc1ccc(OC)c(F)c1)c1ccco1` (stereo unspecified), the z-score is -0.84 (inactive).

For `CC(CCc1ccc(O)cc1)NC1CCCCCC1` (stereo unspecified), the z-score was -0.855 (inactive).

As to `COc1cccc(CN2CCN(C(=O)c3cc4cc(OC)ccc4[nH]3)CC2=O)c1`, the z-score was -0.41 (inactive).

Take `NC(=O)NCc1cn(C2CCN(C(=O)C3CCCCCC3)CC2)nn1`: the z-score was -0.575 (inactive).

For the compound `O=C(C1CCCCCC1)N1CCc2[nH]nc(C3CCC3)c2C1`, the z-score is 0.435 (inactive).

For `Cn1nccc1NC(=O)Cn1ccc(-c2cnn(-c3ccccc3F)c2)n1`, the z-score is -0.815 (inactive).

Turning to `O=c1cc(-c2ccccc2Cl)nc(-c2ccc(CN3CC[C@H](O)C3)cc2)[nH]1`, the z-score is 0.305 (inactive).

For the compound `CCCCc1cn(C2CCN(C3Cc4ccccc4C3)CC2)nn1`, the z-score was -0.33 (inactive).

In the case of `c1coc(-c2nc3c(cnn3Cc3cccs3)[nH]2)c1`, the z-score is -0.74 (inactive).

For the compound `CC(C)c1n[nH]c2c1CN(C(=O)C1CCCCCC1)CC2`, the z-score is -0.485 (inactive).

For `CC(C)(C)c1cn(C2CCN(C(=O)CC3CCCCCC3)CC2)nn1`, the z-score is -0.225 (inactive).

Consider `COc1cc(F)c(C(=O)N(C)CC2CCCCN2C)c(F)c1` (stereo unspecified), for which the z-score was -0.575 (inactive).

For the compound `COc1cc(Cl)ccc1C(=O)N1CCC(Cn2cc(C3CC3)nn2)CC1`, the z-score is -0.63 (inactive).

On to `Cc1ccn2cc(Cn3cnc4ccc(F)cc4c3=O)nc2c1`, for which the z-score is 0.645 (inactive).
